Assay results published in PubChem BioAssay AID1159580 (chemical genetic matrix, 2015).
The campaign covered roughly 5,500 compounds. About 2,000 (36%) were called active. Roughly 18% stayed inconclusive and do not appear here. Rule as the data show it: active = normalized growth mostly below about 0.91 (no sharp cut-off); inconclusive = no clear call, values can overlap the other calls; inactive = mostly above about 0.92. This is one part of the list.

Test: chemical genetic growth profiling, strain panel (AID 1159580);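 also: tested at 20 µM; growth read once vehicle control cultures reached saturation at 30 °C; 1 = growth at the plate median or of vehicle wells; lower values mean less growth of the strain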
Details: growth OD

Measured: normalized growth

Fc1ccc([C@@H]2CCNC[C@H]2COc2ccc3c(c2)OCO3)cc1
inactive: S. cerevisiae deletion strains, locus YJR075W, strain HOC1, hits give low values 1.03 | S. cerevisiae deletion strains, locus YKL009W, strain mrt4, hits give low values 1.03 | S. cerevisiae deletion strains, locus YKL068W, hits give low values 1 | S. cerevisiae deletion strains, locus YKL085W, strain MDH1 (second series), hits give low values 0.991 | S. cerevisiae deletion strains, locus YKL085W, strain MDH1, hits give low values 0.991 | S. cerevisiae deletion strains, locus YKL160W, strain elf1, hits give low values 0.99 | S. cerevisiae deletion strains, locus YKL190W, strain CNB1, hits give low values 1.01 | S. cerevisiae deletion strains, locus YKR001C, strain vps1, hits give low values 1.02 | S. cerevisiae deletion strains, locus YKR026C, strain gcn3, hits give low values 1.01 | S. cerevisiae deletion strains, locus YKR091W, strain srl3, hits give low values 0.999 | S. cerevisiae deletion strains, locus YLL001W, strain dnm1, hits give low values 1 | S. cerevisiae deletion strains, locus YLL026W, hits give low values 0.998 | S. cerevisiae deletion strains, locus YLL041C, strain sdh2, hits give low values 1 | S. cerevisiae deletion strains, locus YLR027C, strain aat2, hits give low values 1 | S. cerevisiae deletion strains, locus YLR039C, strain RIC1, hits give low values 1.09 | S. cerevisiae deletion strains, locus YLR058C, strain SHM2, hits give low values 1.01 | S. cerevisiae deletion strains, locus YLR102C, strain apc9, hits give low values 1.02 | S. cerevisiae deletion strains, locus YLR113W, strain HOG1, hits give low values 0.995 | S. cerevisiae deletion strains, locus YLR221C, strain rsa3, hits give low values 1.01 | S. cerevisiae deletion strains, locus YLR258W, strain gsy2, hits give low values 1.01 | S. cerevisiae deletion strains, locus YLR262C, strain YPT6 (second series), hits give low values 1.08 | S. cerevisiae deletion strains, locus YLR262C, strain YPT6, hits give low values 1.09 | S. cerevisiae deletion strains, locus YLR268W, strain sec22, hits give low values 0.989 | S. cerevisiae deletion strains, locus YLR320W, strain mms22, hits give low values 0.984 | S. cerevisiae deletion strains, locus YLR330W, strain CHS5, hits give low values 1.01 | S. cerevisiae deletion strains, locus YLR342W, strain FKS1 (second series), hits give low values 1.06 | S. cerevisiae deletion strains, locus YLR342W, strain FKS1, hits give low values 0.996 | S. cerevisiae deletion strains, locus YLR357W, strain rsc2, hits give low values 0.998 | S. cerevisiae deletion strains, locus YLR370C, strain arc18, hits give low values 0.994 | S. cerevisiae deletion strains, locus YLR371W, strain rom2, hits give low values 1.01 | S. cerevisiae deletion strains, locus YLR384C, strain iki3, hits give low values 0.995 | S. cerevisiae deletion strains, locus YLR418C, strain cdc73, hits give low values 1.01 | S. cerevisiae deletion strains, locus YML016C, strain PPZ1, hits give low values 1.01 | S. cerevisiae deletion strains, locus YML032C, strain rad52, hits give low values 1.02 | S. cerevisiae deletion strains, locus YML120C, strain ndi1, hits give low values 0.991 | S. cerevisiae deletion strains, locus YML124C, strain tub3, hits give low values 1 | S. cerevisiae deletion strains, locus YMR058W, strain fet3, hits give low values 1 | S. cerevisiae deletion strains, locus YMR078C, strain ctf18, hits give low values 1.01 | S. cerevisiae deletion strains, locus YMR125W, strain sto1, hits give low values 0.999 | S. cerevisiae deletion strains, locus YMR129W, hits give low values 0.995 | S. cerevisiae deletion strains, locus YMR205C, strain PFK2, hits give low values 0.98 | S. cerevisiae deletion strains, locus YMR223W, strain ubp8, hits give low values 1.03 | S. cerevisiae deletion strains, locus YMR231W, strain pep5, hits give low values 1.01 | S. cerevisiae deletion strains, locus YMR263W, strain SAP30, hits give low values 1 | S. cerevisiae deletion strains, locus YMR307W, strain GAS1, hits give low values 1.13 | S. cerevisiae deletion strains, locus YNL067W, strain RPL9B, hits give low values 0.994 | S. cerevisiae deletion strains, locus YNL071W, strain lat1, hits give low values 1 | S. cerevisiae deletion strains, locus YNL128W, strain TEP1, hits give low values 1.02 | S. cerevisiae deletion strains, locus YNL153C, strain GIM3, hits give low values 0.979 | S. cerevisiae deletion strains, locus YNL183C, strain NPR1, hits give low values 1.01 | S. cerevisiae deletion strains, locus YNL209W, strain ssb2, hits give low values 1 | S. cerevisiae deletion strains, locus YNL233W, strain BNI4, hits give low values 1 | S. cerevisiae deletion strains, locus YNL248C, strain rpa49, hits give low values 1.02 | S. cerevisiae deletion strains, locus YNL250W, strain rad50, hits give low values 1 | S. cerevisiae deletion strains, locus YNL271C, strain bni1, hits give low values 1.02 | S. cerevisiae deletion strains, locus YNL298W, strain CLA4, hits give low values 1.01 | S. cerevisiae deletion strains, locus YNL307C, strain MCK1, hits give low values 1.03 | S. cerevisiae deletion strains, locus YNL322C, strain KRE1 (second series), hits give low values 1.01 | S. cerevisiae deletion strains, locus YNL322C, strain KRE1, hits give low values 1.01 | S. cerevisiae deletion strains, locus YNR049C, strain mso1, hits give low values 1 | S. cerevisiae deletion strains, locus YNR052C, strain pop2, hits give low values 1.02 | S. cerevisiae deletion strains, locus YOL006C, strain TOP1, hits give low values 1.06 | S. cerevisiae deletion strains, locus YOL012C, strain htz1 1.14 | S. cerevisiae deletion strains, locus YOL147C, strain pex11, hits give low values 1 | S. cerevisiae deletion strains, locus YOR001W, strain rrp6, hits give low values 0.983 | S. cerevisiae deletion strains, locus YOR061W, strain CKA2, hits give low values 1.01 | S. cerevisiae deletion strains, locus YOR069W, strain VPS5, hits give low values 1.01 | S. cerevisiae deletion strains, locus YOR070C, strain gyp1, hits give low values 1 | S. cerevisiae deletion strains, locus YOR080W, strain dia2, hits give low values 1 | S. cerevisiae deletion strains, locus YOR083W, strain WHI5, hits give low values 1.01 | S. cerevisiae deletion strains, locus YOR106W, strain vam3, hits give low values 1 | S. cerevisiae deletion strains, locus YOR136W, strain idh2, hits give low values 1.01 | S. cerevisiae deletion strains, locus YOR144C, strain elg1, hits give low values 1 | S. cerevisiae deletion strains, locus YOR184W, strain ser1, hits give low values 1.05 | S. cerevisiae deletion strains, locus YOR231W, strain MKK1, hits give low values 1.03 | S. cerevisiae deletion strains, locus YOR265W, strain rbl2, hits give low values 0.996 | S. cerevisiae deletion strains, locus YOR270C, strain vph1, hits give low values 0.905 | S. cerevisiae deletion strains, locus YOR290C, strain snf2, hits give low values 1.03 | S. cerevisiae deletion strains, locus YOR316C, strain cot1, hits give low values 1 | S. cerevisiae deletion strains, locus YPL051W, strain arl3, hits give low values 1 | S. cerevisiae deletion strains, locus YPL055C, strain LGE1, hits give low values 1.01 | S. cerevisiae deletion strains, locus YPL078C, strain atp4, hits give low values 1.01 | S. cerevisiae deletion strains, locus YPL106C, strain sse1, hits give low values 1.03 | S. cerevisiae deletion strains, locus YPL240C, strain hsp82, hits give low values 1.02 | S. cerevisiae deletion strains, locus YPL241C, strain CIN2, hits give low values 1.01 | S. cerevisiae deletion strains, locus YPL256C, strain CLN2, hits give low values 1.04 | S. cerevisiae deletion strains, locus YPR119W, strain clb2, hits give low values 1.01 | S. cerevisiae deletion strains, locus YPR141C, strain kar3, hits give low values 1 | S. cerevisiae deletion strains, locus YPR163C, strain tif3, hits give low values 1 | S. cerevisiae deletion strains, locus YPR167C, strain met16, hits give low values 1.01 | S. cerevisiae deletion strains, strain wtn01, hits give low values 0.998 | S. cerevisiae strains, strain wild type, hits give low values 1.02
